{"source": "PubChem BioAssay (NCATS)", "note": "The source made the active and inactive calls. The call rests on the fitted dose curve; in most records, active means well fitted inhibition curve with a large enough effect; inconclusive means small, poorly fitted or top-dose-only effect; inactive means no such curve, though single readings can be large or run the other way. Potency means the concentration at half of the fitted maximal effect."}
{"test": "qHTS assay for measurement of the activity of small molecule inhibitors on Zika virus induced Caspase-3 activity in human astrocytoma cells (AID 1224859);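 on activity change, negative = inhibition: plate controls were ZIKV-infected untreated cells for no effect and uninfected cells for full effect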", "conditions": "SNB-19 ZIKV-induced caspase-3/7, luminescence, 6 h; series mostly up to 45.7 µM; activity change, negative = inhibition: at the top concentration", "method_in_brief": "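Luminescence read-out (Caspase-Glo 3/7, 30 min RT) of caspase activity in SNB-19 cells infected 6 h with ZIKV, 2 FFU/cell, after 1 h compound pretreatment; % inhibition from induction normalised to uninfected (0%) and infected (100%) wells.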"}
{"smiles": "COc1cc2c(NC3CCN(C(C)C)CC3)nc(C3CCCCC3)nc2cc1OCCCN1CCCC1", "activity change, negative = inhibition": "0.594% (inactive)"}
{"smiles": "Cc1cc(N2CCOCC2)cc2[nH]c(-c3c(NC[C@@H](O)c4cccc(Cl)c4)cc[nH]c3=O)nc12", "activity change, negative = inhibition": "50.2% (inactive)"}
{"smiles": "CNC(=O)c1ccc(-c2cnc3ncc(Cc4ccc5ncccc5c4)n3n2)cc1F", "activity change, negative = inhibition": "20.9% (inactive)"}
{"smiles": "C=CC(=O)Nc1cccc(Oc2nc(Nc3ccc(N4CCN(C)CC4)cc3)ncc2Cl)c1", "activity change, negative = inhibition": "161% (inactive)"}
{"smiles": "O=C(Cc1ccc(-c2ccc(OCCN3CCOCC3)cc2)cn1)NCc1ccccc1", "activity change, negative = inhibition": "81.1% (inactive)"}
{"smiles": "Clc1cccc(-n2nnnc2NCc2ccccc2Oc2ccccn2)c1Cl", "activity change, negative = inhibition": "7.5% (inactive)"}
{"smiles": "COc1cccc2c(NCc3ccccc3)nc(-n3c(N)nc4ccccc43)nc12", "activity change, negative = inhibition": "-25.3% (inactive)"}
{"smiles": "Nc1ncnc2c1c(-c1cccc(OCc3ccccc3)c1)cn2C1CC(CN2CCCC2)C1", "note": "(stereo not given)", "activity change, negative = inhibition": "9.48% (inactive)"}
{"smiles": "Cc1c(CN2CCN(S(C)(=O)=O)CC2)sc2c(N3CCOCC3)nc(-c3cnc(N)nc3)nc12", "activity change, negative = inhibition": "30.5% (inactive)"}
{"smiles": "O=C1CCC[C@@H]2[C@H]3CCC[N+]4([O-])CCC[C@@H](CN12)[C@@H]34", "note": "(stereo not given in full)", "activity change, negative = inhibition": "-8.22% (inactive)"}
{"smiles": "NC(=O)c1cccc2cn(-c3ccc([C@@H]4CCCNC4)cc3)nc12", "activity change, negative = inhibition": "-1.06% (inactive)"}
{"smiles": "COc1cccc(Nc2c(C(N)=O)cnc3c(C)cc(S(=O)(=O)c4cccc(C(=O)N(C)C)c4)cc23)c1", "activity change, negative = inhibition": "70.2% [at 20.5 µM] (inactive)"}
{"smiles": "O=c1c2ccccc2nc2n1CCc1c-2[nH]c2ccccc12", "Potency": "7.94 µM (active)"}
{"smiles": "COC(=O)C1=C(C)NC(C)=C(C(=O)OCCN2CCN(C(c3ccccc3)c3ccccc3)CC2)C1c1cccc([N+](=O)[O-])c1", "note": "(stereo not given)", "activity change, negative = inhibition": "-5.46% (inactive)"}
{"smiles": "CN(C)Cc1c(C(=O)NCCOc2ccc(C(=O)NO)cc2)oc2ccccc12", "activity change, negative = inhibition": "-5.52% (inactive)"}
{"smiles": "CCN(CC)CCNC(=O)c1ccc2nc(-c3ccccc3)c(-c3ccc(CN4CCC(n5c(=O)[nH]c6ccccc65)CC4)cc3)nc2c1", "activity change, negative = inhibition": "21.9% (inactive)"}
{"smiles": "COc1ccc2c(OCc3nnc4ccc(-c5ccccc5)nn34)ccnc2c1", "activity change, negative = inhibition": "35.3% (inactive)"}
{"smiles": "Nc1ncnc2c1c(-c1cnc3[nH]ccc3c1)nn2C1CCCC1", "activity change, negative = inhibition": "220% (inactive)"}
{"smiles": "CC(C)c1cc(-c2n[nH]c(=O)n2-c2ccc3c(ccn3C)c2)c(O)cc1O", "activity change, negative = inhibition": "21.2% (inactive)"}
{"smiles": "COc1cc2c(cc1-c1c(C)noc1C)ncc1[nH]c(=O)n([C@H](C)c3ccccn3)c12", "activity change, negative = inhibition": "34.5% (inactive)"}
{"smiles": "COc1cc(Nc2ncc(F)c(Nc3ccc4c(n3)N(COP(=O)(O)O)C(=O)C(C)(C)O4)n2)cc(OC)c1OC", "activity change, negative = inhibition": "41.2% (inactive)"}
{"smiles": "CC[C@@]1(O)C(=O)OCc2c1cc1n(c2=O)Cc2cc3cc(O)ccc3nc2-1", "activity change, negative = inhibition": "-4.16% (inactive)"}
{"smiles": "Cc1ccc2nc(NC(=O)CSc3nc4c(c(=O)n3-c3ccccc3)SCC4)sc2c1", "activity change, negative = inhibition": "10.1% (inactive)"}
{"smiles": "CN1CCN(Cc2ccc(NC(=O)Nc3ccc(Oc4cc(NC(=O)C5CC5)ncn4)cc3)cc2C(F)(F)F)CC1", "activity change, negative = inhibition": "58.9% (inactive)"}
{"smiles": "COc1ccc(C(=O)CC2(O)C(=O)Nc3c(Cl)ccc(Cl)c32)cc1", "note": "(stereo not given)", "activity change, negative = inhibition": "48% (inactive)"}
{"smiles": "CN1CC[C@@H](c2c(O)cc(O)c3c(=O)cc(-c4ccccc4Cl)oc23)[C@@H](O)C1", "activity change, negative = inhibition": "17.2% (inactive)"}
{"smiles": "CC1(C)CC(=O)c2c(C(F)(F)F)nn(-c3ccc(C(N)=O)c(NC4CCC(OC(=O)CN)CC4)c3)c2C1", "note": "(stereo not given)", "activity change, negative = inhibition": "7.96% (inactive)"}
{"smiles": "COC(=O)[C@]12CCC(C)(C)C[C@@H]1[C@@H]1C(=O)C=C3[C@@]4(C)C=C(C#N)C(=O)C(C)(C)[C@@H]4CC[C@@]3(C)[C@]1(C)CC2", "activity change, negative = inhibition": "48.9% (inactive)"}
{"smiles": "O=C(CCCCCCC(=O)Nc1ccc([C@H]2O[C@@H](CSc3nc(-c4ccccc4)c(-c4ccccc4)o3)C[C@@H](c3ccc(CO)cc3)O2)cc1)NO", "activity change, negative = inhibition": "11.4% (inactive)"}
{"smiles": "COc1cccc(-c2ccc(NC(=O)C3=C(C(=O)O)CCC3)c(F)c2)c1", "Potency": "2.35 µM (active)"}
{"smiles": "CC(C)(O)CCc1ccc(OCc2cc(-c3cccc(OC(F)F)c3)c3ncccc3c2)cc1", "activity change, negative = inhibition": "37.1% (inactive)"}
{"smiles": "CCc1cc2c(cc1N1CCC(N3CCOCC3)CC1)C(C)(C)c1[nH]c3cc(C#N)ccc3c1C2=O", "activity change, negative = inhibition": "19.7% (inactive)"}
{"smiles": "OCc1ccc(-c2ccc(-c3ccc(CO)s3)o2)s1", "activity change, negative = inhibition": "7.34% (inactive)"}
{"smiles": "Cc1coc2c1C(=O)C(=O)c1c-2ccc2c1CCCC2(C)C", "activity change, negative = inhibition": "14.4% (inactive)"}
{"smiles": "COc1ccc(-n2nc(C(N)=O)c3c2C(=O)N(c2ccc(N4CCCCC4=O)cc2)CC3)cc1", "activity change, negative = inhibition": "3.32% (inactive)"}
